The source of these data is ChEMBL document CHEMBL3433997, “St. Jude Leishmania screening dataset” (2016).

Holding throughout (type): functional
In assay [1] the target is Solute carrier family 2, facilitated glucose transporter member 1 (Homo sapiens) (UniProt P11166). Briefly: ST_JUDE_LEISH: Cytotoxicity at 2uM final concentration against transgenic Leishmania Mexicana promastigotes LmGLUT1 that are glucose transport deficient and complemented with the human glucose transporter GLUT1. Activity is measured by DNA content using SYBR green in vitro.
Sequence of Solute carrier family 2, facilitated glucose transporter member 1 (Homo sapiens) (P11166 whole entry): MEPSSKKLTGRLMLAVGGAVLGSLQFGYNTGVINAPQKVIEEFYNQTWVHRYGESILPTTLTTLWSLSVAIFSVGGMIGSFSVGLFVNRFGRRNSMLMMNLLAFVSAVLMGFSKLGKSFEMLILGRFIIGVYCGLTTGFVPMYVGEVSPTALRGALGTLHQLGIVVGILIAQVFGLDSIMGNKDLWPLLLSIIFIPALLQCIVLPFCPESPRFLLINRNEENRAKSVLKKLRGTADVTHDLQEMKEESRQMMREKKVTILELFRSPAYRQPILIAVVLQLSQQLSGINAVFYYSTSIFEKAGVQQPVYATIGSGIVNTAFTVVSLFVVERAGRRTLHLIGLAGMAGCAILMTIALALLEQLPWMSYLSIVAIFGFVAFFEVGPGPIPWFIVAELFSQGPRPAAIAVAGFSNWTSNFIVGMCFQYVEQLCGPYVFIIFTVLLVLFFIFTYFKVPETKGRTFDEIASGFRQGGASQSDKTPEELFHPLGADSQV

The target in assay [2] is Hexose transporter 1 (Plasmodium falciparum) (UniProt O97467). The assay can be described thus: ST_JUDE_LEISH: Cytotoxicity at 2uM final concentration against transgenic Leishmania Mexicana promastigotes LmPfHT that are glucose transport deficient and complemented with the Plasmodium falciparum hexose transporter. Activity is measured by DNA content using SYBR green in vitro.

The target in assay [3] is Glucose transporter (Leishmania mexicana) (UniProt O61059). The assay can be described thus: ST_JUDE_LEISH: Cytotoxicity at 2uM final concentration against transgenic Leishmania Mexicana promastigotes LmGT2 that are glucose transport deficient and complemented with the L. Mexicana glucose transporter 2. Activity is measured by DNA content using SYBR green in vitro.

On to `COc1ccc(Cl)cc1N1CCN(CCCNC(=O)c2ccc(-c3nc4ccc(C(F)(F)F)cc4[nH]3)c(C)c2)CC1`, for which the inhibition in assay [1] was found to be 2.82%; in assay [2], 0.02%; in assay [3] it was 0.17%.
Taken in the same sequence, the figures for `COC(=O)c1sc2ccccc2c1NC(=O)c1ccc(C)c(C)c1` were 5.3%, 4.87% and 5.56%.
As for `COc1ccc(C(=O)CCC(=O)N(Cc2ccc(-c3ccc(CNCCc4ccc(S(C)(=O)=O)cc4)cn3)cc2)C2CCN(Cc3ccccc3)CC2)cc1F`, the results for the inhibition in assay [1], in assay [2] and in assay [3] were 4.03%, 5.85% and 2.72%, respectively.
In the case of `Cc1[nH]c2ccccc2c(=O)c1Br`, the inhibition in assay [1] is 5.04%; in assay [2], 5.06%; in assay [3], -5.87%.
Consider `Nc1nc(N)c2c(ccc3c2ccn3C2C=CCCC2)n1` (stereo unspecified), for which the inhibition worked out at 56.1% in assay [1], 71.8% in assay [2] and 34.4% in assay [3].
Turning to `CCNc1cc(C(=O)N[C@@H](Cc2ccccc2)[C@H](O)CNC(C)C)cc(N2CC(c3ccccc3)CCS2(=O)=O)c1` (stereo partly specified), the inhibition is 2.23% in assay [1], 2.11% in assay [2] and 4.05% in assay [3].
On to `COc1ccc(-c2nc3c(N)nc(N)nc3nc2C(C)C)cc1`, for which the inhibition amounted to 15.6% in assay [1], 30.7% in assay [2] and 21.4% in assay [3].
Take `Cc1cn(CC(=O)Nc2cccc(-c3cccc(-c4nc5cc(C(F)(F)F)ccc5[nH]4)c3)c2)c(=O)[nH]c1=O`: the inhibition in assay [1] was found to be 9.16%; in assay [2], 8.95%; in assay [3], 4.55%.
Taken in the same sequence, the figures for `Cc1c(CCC#N)c(NCc2ccccc2)n2c(nc3ccccc32)c1C#N` were 1.13%, 0.53% and -0.97%.
In the case of `O=C(CCN1CCCCC1)Nc1ccc(Nc2nccc(NCC(O)c3ccccc3)n2)cc1` (stereo unspecified), the inhibition in assay [1] was -1.33%; in assay [2], -1.09%; in assay [3], -2.39%.
`Cc1ccc(S(=O)(=O)NC2CCN(c3ccnc4cc(Cl)ccc34)C2)cc1` (stereo unspecified): the inhibition came out at 3.79% in assay [1], 3.39% in assay [2] and 4.19% in assay [3].
For `Cc1cc(CN2CC[C@H](NC(=O)c3ccc(Cl)c(Cl)c3)C2)ccc1OCCN1CCNCC1`, the inhibition in assay [1] is -0.62%; in assay [2], 0.59%; in assay [3] it was 0.3%.
`CCCCCN1CCC(NC(=O)c2ccc(C(=O)Nc3ccc(C(C)C)cc3)cc2)CC1`: the inhibition in assay [1] is -0.86%; in assay [2], -0.06%; in assay [3] it was -5.29%.
For `C=C(C)C1CC=C(CN2CCCC(n3ccc4cc(NC(=O)c5ccco5)ccc43)CC2)CC1` (stereo unspecified), in that order: -1.77%, 3.75% and -2.38%.
Turning to `c1ccc(-n2ncc(CNCc3ccc(-c4cccc(-c5nc6ccccc6[nH]5)c4)cc3)n2)cc1`, the figures for the inhibition in assay [1], in assay [2] and in assay [3] were 1.76%, 1.26% and -2.38%, respectively.
For `CN(C)CCNc1ncnc2c1[nH]c1ccc(Br)cc12`, the inhibition was determined as 1.62% in assay [1], 4.67% in assay [2] and 1.38% in assay [3].
Taken in the same sequence, the figures for `CCCCCCCCn1ccc(=N)cc1` were 4.46%, 3.06% and 0.3%.
As for `CC(C)c1ccc(N2CCN(CCCCNC(=O)c3ccc(NC(=O)c4cc(Cl)cc(Cl)c4)cc3)CC2)cc1`, the inhibition in assay [1] is -0.22%; in assay [2], 1.11%; in assay [3], 1.9%.
`COc1cc2nc(N(C)C)nc(Nc3ccc(OCc4ccccc4)cc3)c2cc1OC`: the figures for the inhibition in assay [1], in assay [2] and in assay [3] were 0.24%, 1.34% and -0.07%, respectively.
Turning to `CCCCCCOc1ccc(C(=O)NCCC2CCN(CCCCCNC(=O)C=Cc3ccc(Cl)c(Cl)c3)CC2)cc1`, the inhibition was -0.8% in assay [1], -0.99% in assay [2] and -0.17% in assay [3].
Take `CC(C)(C)Nc1nc(Nc2cccc([N+](=O)[O-])c2)nc(-n2ccnc2)n1`: the inhibition in assay [1] is 1.91%; in assay [2], 1.9%; in assay [3] it was -1.47%.
With `COc1ccc2nccc(N(C)CC3(O)CCN(CC(O)c4ccc5c(c4)NC(=O)CS5)CC3)c2n1` (stereo unspecified), the inhibition in assay [1] was -0.29%; in assay [2] it was -0.78%; in assay [3] it was -0.26%.
In the case of `COc1ccccc1C1CCN(CCCCNC(=O)c2ccc(NC(=O)c3ccc(Cl)cc3)cc2)CC1`, the inhibition in assay [1] worked out at 1.27%; in assay [2], 3.41%; in assay [3] it was 2.05%.
Taken in the same sequence, the figures for `NC(=O)c1cccc(C(=O)Nc2cccc(-c3ccc(-c4nc5cc(C(F)(F)F)ccc5[nH]4)cc3)c2)c1` were 0.31%, 4.83% and 2.53%.
As to `CC(C)(C)[C@@H](Nc1ccc(C#N)c2ccccc12)C(=O)NC1(Cc2ccc(O)cc2)CCCC1`, the values for the inhibition in assay [1], in assay [2] and in assay [3] were 0.1%, -0.5% and 0.41%, respectively.
`FC(F)(F)c1ccc2[nH]c(-c3ccc(-c4ccc(CN5CCN(c6ccncc6)CC5)cc4)s3)nc2c1`: the inhibition in assay [1] was 1.51%; in assay [2], -1.36%; in assay [3], -2.12%.
As for `Cc1ccnc(NC(c2cccc(Cl)c2Cl)c2ccc3cccnc3c2O)c1` (stereo unspecified), the inhibition in assay [1] is 2.69%; in assay [2], 5.15%; in assay [3] it was -0.63%.
With `O=C(/C=C/c1ccc(Cl)c(Cl)c1)N1CCN(C(=O)Nc2ccc(F)c(Cl)c2)CC1`, the inhibition was 9.87% in assay [1], 8.92% in assay [2] and 11.1% in assay [3].
Turning to `Cc1nc(C)c(-c2ccc(C(=O)c3ccc(Cl)cc3)cc2)c(O)c1Cl`, the inhibition in assay [1] amounted to 8.16%; in assay [2], 10.4%; in assay [3], 9.25%.
On to `O=C(c1cccc(-c2cccc(-c3nc4cc(C(F)(F)F)ccc4[nH]3)c2)c1)N1CCCCC1CN1CCC(O)C1` (stereo unspecified), for which the values for the inhibition in assay [1], in assay [2] and in assay [3] were -0.81%, -0.87% and -1.32%, respectively.
Turning to `CCc1ccc(C2CCN(CCCCNC(=O)c3ccc(-c4ccc(C(F)(F)F)cc4)cc3)CC2)c(OCCO)c1`, the inhibition came to 7.26% in assay [1], 7.58% in assay [2] and 6.13% in assay [3].
Taken in the same sequence, the figures for `Nc1ncc(-c2ccc(F)cc2)cc1-c1nc2ccc(Cl)cc2[nH]1` were 4.48%, 5.54% and 2.11%.

The inhibition is the relative decrease from the control value, in per cent.
